For 28 compounds, morphology score and SARS-CoV-2 infection rate results are on record in the supplement of paper PMC13380429.

Test [1] concerns Vero E6 infected with SARS-CoV-2. The test is described as follows: morphology score (similarity to uninfected cells); higher = more like uninfected cells. The conditions noted are these: 24 h.
Test [2] shares this test system. The test is described as follows: SARS-CoV-2 infection rate relative to infected DMSO; higher = more infection, active = 60 or less. The conditions noted are these: 24 h.

In test [1], `CC(C)C[C@H](NC(=O)CNC(=O)c1cc(Cl)ccc1Cl)B1OC(=O)C(CC(=O)O)(CC(=O)O)O1` (0.833333 µM) had a morphology score of -0.0464. In test [2], the SARS-CoV-2 infection rate is 108% (inactive).
For `Cc1cc2c(C(N)=O)cccc2n1-c1nc2c(c(NCc3ccccc3)n1)COCC2` (10 µM) the same measures were -0.0618 and 116% (inactive).
As for `Nc1c(S(=O)(=O)O)cc(Nc2cccc3ccccc23)c2c1C(=O)c1ccccc1C2=O` (10 µM), in test [1], the morphology score is 0.145. Also, in test [2], the SARS-CoV-2 infection rate is 112% (inactive).
For `FC(F)(F)C(F)(F)C(F)(F)N(C(F)(F)C(F)(F)C(F)(F)F)C(F)(F)C(F)(F)C(F)(F)F` [perfluamine] (10 µM) the same measures were 0.16 and 92.5% (inactive).
For `CC1=C(C(=O)O)N2C(=O)[C@@H](NC(=O)[C@H](N)c3ccccc3)[C@H]2SC1` [cephalexin] (10 µM) the same measures were 0.0139 and 112% (inactive).
For `N#Cc1cnc2c(Cl)cc(NCc3cn(CCN4CCCCCC4)nn3)cc2c1Nc1ccc(F)c(Cl)c1` [cot-inhibitor-1] (10 µM) the same measures were 0.16 and 104% (inactive).
The compound `c1cc(-c2cnn3cc(-c4ccc(N5CCNCC5)cc4)cnc23)c2cccnc2c1` (0.833333 µM) yielded a morphology score in test [1] of -0.148. The SARS-CoV-2 infection rate in test [2] is 103% (inactive).
Regarding `CC(C)(C)c1ccc(S(=O)(=O)NCc2ccc(C(=O)Nc3cccnc3)cc2)cc1` (0.833333 µM), in test [1], the morphology score was determined as 0.0631. Further, the SARS-CoV-2 infection rate in test [2] was 107% (inactive).
For `C[C@H]1[C@@H](O)O[C@@H]2O[C@@]3(C)CC[C@H]4[C@H](C)CC[C@@H]1[C@@]24OO3` (10 µM) the same measures were 0.225 and 84% (inactive).
For `CCN1C(C)(C)CC(Oc2ccc(C(=O)Nc3ccc(NC(=O)Nc4cc(C(C)(C)C)on4)cc3)nc2)CC1(C)C` (10 µM) the same measures were -0.0181 and 101% (inactive).
Compound `Nc1nc2ccc(OC(F)(F)F)cc2s1` [riluzole] (10 µM) gave a morphology score in test [1] of 0.188. The SARS-CoV-2 infection rate in test [2] is 105% (inactive).
For `CN(C(=O)CN1C(=O)COc2cc(Cl)c(Cl)cc21)[C@@H](CN1CCCC1)c1ccc(-c2cccc(C(N)=O)c2)cc1` (0.833333 µM) the same measures were 0.0807 and 104% (inactive).
For `Cc1cc2c(OCC(CNC(C)(C)C)OC(=O)c3ccccc3)cccc2[nH]1` (stereo unspecified) [bopindolol] (10 µM) the same measures were 0.12 and 110% (inactive).
For `Nc1ccn([C@@H]2CS[C@H](CO)O2)c(=O)n1` [lamivudine] (10 µM) the same measures were -0.00863 and 102% (inactive).
In test [1], `O=C(CCCCCCNC(=O)c1cnc(N(c2ccccc2)c2ccccc2)nc1)NO` (0.833333 µM) returned a morphology score of -0.13. For the same compound, the SARS-CoV-2 infection rate in test [2] was 106% (inactive).
For `C[C@@H](CN)CC(=O)O` [3-methyl-GABA] (10 µM) the same measures were 0.0225 and 102% (inactive).
As to `CCOc1nc2cccc(C(=O)O)c2n1Cc1ccc(-c2ccccc2-c2nnn[nH]2)cc1` [candesartan] (10 µM), the morphology score in test [1] was 0.175. Moreover, the SARS-CoV-2 infection rate in test [2] was 105% (inactive).
The compound `Cc1c(O)cccc1C(=O)N[C@@H](CSc1ccccc1)[C@H](O)CN1C[C@H]2CCCC[C@H]2C[C@H]1C(=O)NC(C)(C)C` [nelfinavir] (10 µM) displayed a morphology score in test [1] of 0.722. The SARS-CoV-2 infection rate in test [2] is 47.5% (active).
For `O=C(CCCCCCC(=O)Nc1ccccc1)NO` [vorinostat] (0.833333 µM) the same measures were 0.00344 and 118% (inactive).
In turn, `C[C@@H](c1ncncc1F)[C@](O)(Cn1cncn1)c1ccc(F)cc1F` [voriconazole] (10 µM) came in with a morphology score in test [1] of 0.0199. In test [2], the SARS-CoV-2 infection rate was 101% (inactive).
`CN1[C@@H]2CC[C@H]1C[C@@H](OC1c3ccccc3CCc3ccccc31)C2` [deptropine] (0.833333 µM): in test [1], the morphology score was 0.24. For the same compound, the SARS-CoV-2 infection rate in test [2] was 100% (inactive).
`O=C(O)c1ccc2c(c1)nc(Nc1cccc(Cl)c1)c1ccncc12` (10 µM) registered a morphology score in test [1] of 0.237. For the same compound, the SARS-CoV-2 infection rate in test [2] is 103% (inactive).
`CCOC(=O)CNC(=O)[C@@H]1CCCN1C(=O)Cc1ccccc1` (10 µM) had a morphology score in test [1] of -0.0562. In test [2], the SARS-CoV-2 infection rate was 104% (inactive).
For `COc1cc2nc(N3CCCN(C)CC3)nc(NC3CCN(Cc4ccccc4)CC3)c2cc1OC` (0.833333 µM) the same measures were 0.456 and 73.5% (inactive).
Regarding `C[C@@](Cc1ccc(O)c(O)c1)(NN)C(=O)O` [carbidopa] (10 µM), in test [1], the morphology score was -0.0523. Besides, in test [2], the SARS-CoV-2 infection rate is 100% (inactive).
For `CC(C)(C)OC(=O)c1ncn2c1[C@@H]1CCCN1C(=O)c1c(Br)cccc1-2` [bretazenil] (10 µM) the same measures were 0.108 and 101% (inactive).
For the compound `C#Cc1cccc(Nc2ncnc3cc4c(cc23)OCCOCCOCCO4)c1` [icotinib] (0.833333 µM), in test [1], the morphology score was -0.00998. Also, the SARS-CoV-2 infection rate in test [2] is 117% (inactive).
Regarding `O=C(O)c1cc(=O)c2ccccc2o1` [chromocarb] (10 µM), in test [1], the morphology score was -0.133. Moreover, the SARS-CoV-2 infection rate in test [2] was 106% (inactive).
